What all share (assay): NCI-60 one-dose screen, 48 h (100 = growth as untreated, 0 = no growth, -100 = all killed)
The test system of one assay is RPMI-8226 leukemia. The following applies: 10 µM unless noted.
The subject of a further assay is OVCAR-8 ovarian. The following applies: 10 µM unless noted.
In the next assay the test system is OVCAR-5 ovarian. The conditions noted are these: 10 µM unless noted.
Another assay has as its system OVCAR-4 ovarian. The following applies: 10 µM unless noted.
A further assay relates to SK-OV-3 ovarian. The conditions noted are these: 10 µM unless noted.
In a further assay the test system is OVCAR-3 ovarian. The following applies: 10 µM unless noted.
Another assay deals with HS 578T breast. The conditions noted are these: 10 µM unless noted.
The subject of another assay is NCI/ADR-RES ovarian. The conditions noted are these: 10 µM unless noted.
Another assay relates to T-47D breast. The following applies: 10 µM unless noted.
For a further assay, the system named is BT-549 breast. The conditions noted are these: 10 µM unless noted.
The subject of the next assay is MDA-MB-435 melanoma. The following applies: 10 µM unless noted.
A further assay relates to SW-620 colon. The following applies: 10 µM unless noted.
The next assay concerns MCF7 breast. The following applies: 10 µM.
In the next assay the test system is HCT-116 colon. The following applies: 10 µM unless noted.
In the next assay the test system is HCC-2998 colon. The following applies: 10 µM unless noted.
Another assay concerns KM12 colon. The conditions noted are these: 10 µM unless noted.
For a further assay, the system named is IGROV1 ovarian. The following applies: 10 µM unless noted.

SMILES strings stand for the structures. This is part of a sample that, as a whole, favours compounds with a hit. Of some 83,000 tested, about 20% had one in any assay.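 Percent growth is the endpoint: 0 to 100 indicates growth inhibition (40 means 60% inhibition), 0 means no net growth, and negative values indicate cell death.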 A number with no mark means an inactive call. Calls of active or inactive are those of the source. The calls were made as follows: active = growth percent below 10; inactive = the rest.

On to `COc1cc(C#N)cc2[nH]c(=O)oc12`, for which the growth is 107% in the assay on RPMI-8226 leukemia; 112% in the assay on OVCAR-8 ovarian; 98.8% with OVCAR-5 ovarian; 96.9% with OVCAR-4 ovarian; 113% in the assay on SK-OV-3 ovarian; 106% in the assay with OVCAR-3 ovarian. Moreover, the growth is 99.1% in the assay with HS 578T breast; 99.6% in the assay with NCI/ADR-RES ovarian; 101% in the assay with T-47D breast; 97% in the assay with BT-549 breast; 97.9% in the assay on MDA-MB-435 melanoma; 101% with SW-620 colon. Also, the growth in the assay with MCF7 breast is 101%; in the assay with HCT-116 colon it was 102%; with HCC-2998 colon, 105%; in the assay on KM12 colon it was 101%.
Consider `Cn1nc(C(F)(F)F)c(-c2ccc(Cl)c(C(F)(F)F)c2)c1-c1ccc(OCc2ccc(Cl)cc2)cc1O`, for which the growth in the assay with RPMI-8226 leukemia is -17.9% (active); in the assay with OVCAR-8 ovarian, 7.41% (active); in the assay with OVCAR-5 ovarian, 53.4%; in the assay with OVCAR-4 ovarian, 30.2%; with SK-OV-3 ovarian, 20.6%; with OVCAR-3 ovarian, 1.24% (active). The growth was 22.8% with HS 578T breast; 8.38% (active) in the assay on NCI/ADR-RES ovarian; -0.38% (active) in the assay with T-47D breast; 39.8% in the assay with BT-549 breast; 24.7% in the assay on MDA-MB-435 melanoma; 13.9% in the assay with SW-620 colon. The growth in the assay on MCF7 breast was 4.01% (active); in the assay on HCT-116 colon, -0.403% (active); with HCC-2998 colon it was 13.5%; in the assay on KM12 colon, 8.83% (active).
As for `O=C(Nc1ccc(N2CCNCC2)cc1)c1[nH]ncc1Nc1ncnc2sc3c(c12)CCC3`, the growth was -40.6% (active) in the assay with RPMI-8226 leukemia; -43.7% (active) in the assay with OVCAR-8 ovarian; -88.1% (active) in the assay with OVCAR-5 ovarian; 15.8% in the assay with OVCAR-4 ovarian; -27.9% (active) with SK-OV-3 ovarian; -9.21% (active) with IGROV1 ovarian. Further, the growth with HS 578T breast was -54.8% (active); in the assay with T-47D breast it was 20.4%; in the assay with BT-549 breast it was 0.151% (active); in the assay with MDA-MB-435 melanoma, -94.4% (active); with SW-620 colon it was -83.1% (active); with MCF7 breast it was -59% (active). In addition, the results for the growth in the assay on HCT-116 colon, with HCC-2998 colon and with KM12 colon were -85.4% (active), -91.4% (active) and -82.4% (active), respectively.
For `COc1ccc(/C=C2\NC(=O)NC2=O)cc1O`, the growth is 101% in the assay on RPMI-8226 leukemia; 98.5% with OVCAR-8 ovarian; 108% in the assay on OVCAR-5 ovarian; 98.8% with OVCAR-4 ovarian; 103% in the assay with SK-OV-3 ovarian; 107% in the assay with IGROV1 ovarian. Moreover, the growth was 109% in the assay with HS 578T breast; 102% with NCI/ADR-RES ovarian; 100% in the assay on T-47D breast; 94.1% in the assay with BT-549 breast; 94.7% with MDA-MB-435 melanoma; 109% in the assay with SW-620 colon. In addition, the growth in the assay on MCF7 breast was 100%; in the assay on HCT-116 colon, 89.3%; in the assay on HCC-2998 colon, 107%; in the assay on KM12 colon it was 102%.
As for `O=c1cc(NC2CCN(CCCc3ccccc3)CC2)c2cc(Cl)ccc2o1`, the growth was -8.63% (active) in the assay on RPMI-8226 leukemia; -0.533% (active) in the assay on OVCAR-8 ovarian; 30.5% with OVCAR-5 ovarian; 12.7% in the assay on OVCAR-4 ovarian; 4.31% (active) with SK-OV-3 ovarian; -16.6% (active) with OVCAR-3 ovarian. Moreover, the growth was 2.69% (active) with HS 578T breast; 6.68% (active) in the assay with NCI/ADR-RES ovarian; 4.55% (active) in the assay on T-47D breast; 17.8% in the assay with BT-549 breast; -8.02% (active) in the assay on MDA-MB-435 melanoma; 6.98% (active) in the assay on SW-620 colon. The growth is 3.46% (active) with MCF7 breast, 8.12% (active) in the assay with HCT-116 colon, -6.89% (active) in the assay with HCC-2998 colon and 0.149% (active) in the assay on KM12 colon.
Regarding `CCOc1ccccc1CN1CCc2nc3cc(C(C)(C)C)[nH]n3c(=O)c2C1`, the growth with RPMI-8226 leukemia was 101%; with OVCAR-8 ovarian, 103%; in the assay on OVCAR-5 ovarian, 97.9%; in the assay on OVCAR-4 ovarian, 101%; with SK-OV-3 ovarian it was 110%; in the assay with IGROV1 ovarian, 99.5%. The growth in the assay on HS 578T breast was 100%; with NCI/ADR-RES ovarian, 91.8%; in the assay on T-47D breast it was 98.6%; with BT-549 breast it was 106%; in the assay on MDA-MB-435 melanoma, 104%; in the assay on SW-620 colon, 105%. The growth with MCF7 breast is 98%; with HCT-116 colon, 102%; with HCC-2998 colon, 98.7%; in the assay with KM12 colon, 98.2%.
Regarding `CC[C@]1(O)C[C@@H]2CN(CCc3c([nH]c4ccccc34)[C@@](C(=O)OC)(c3cc4c(cc3OC)N(C)[C@H]3[C@@](O)(C(=O)OC)[C@H](OC(C)=O)[C@]5(CC)C=CCN6CC[C@]43[C@@H]65)C2)C1`, the growth with RPMI-8226 leukemia is 11.3%; in the assay on OVCAR-8 ovarian it was 21.5%; with OVCAR-5 ovarian, 17.4%; in the assay on OVCAR-4 ovarian it was 33.7%; with SK-OV-3 ovarian, 43.5%; in the assay on IGROV1 ovarian it was 9.76% (active). Besides, the growth is 15.8% in the assay with HS 578T breast; -19.8% (active) with NCI/ADR-RES ovarian; 68.6% in the assay with T-47D breast; -38% (active) in the assay on MDA-MB-435 melanoma; 22.7% with SW-620 colon; 10.6% with MCF7 breast. Besides, the values for the growth in the assay on HCT-116 colon, in the assay on HCC-2998 colon and in the assay with KM12 colon were 7.92% (active), 0.153% (active) and 8.64% (active), respectively.
Take `COc1cc(C(C)n2cc(-c3ccccc3)nn2)ccc1OC1CCCCC1` (configuration not stated): the growth with RPMI-8226 leukemia is 35%; in the assay on OVCAR-8 ovarian, 55.3%; in the assay on OVCAR-5 ovarian, 92.6%; in the assay with OVCAR-4 ovarian, 55.2%; in the assay with SK-OV-3 ovarian, 73.4%; in the assay with IGROV1 ovarian, 77.2%. Also, the growth with HS 578T breast was 91.4%; in the assay with NCI/ADR-RES ovarian, 49.3%; in the assay with T-47D breast, 58.8%; in the assay on BT-549 breast it was 69.3%; with MDA-MB-435 melanoma it was 68.1%; with SW-620 colon it was 75.5%. Besides, the growth in the assay with MCF7 breast was 49.8%; with HCT-116 colon it was 42.5%; in the assay with HCC-2998 colon it was 81.4%; with KM12 colon it was 77.9%.
Take `O=[N+]([O-])c1cc2c(ccc3occc32)o1`: the growth with RPMI-8226 leukemia is 36.5%; with OVCAR-8 ovarian it was 30%; in the assay on OVCAR-5 ovarian, 72.7%; with OVCAR-4 ovarian it was 66.6%; in the assay with SK-OV-3 ovarian, 14.7%; in the assay on IGROV1 ovarian, 27.1%. The growth with HS 578T breast is 50.4%; with NCI/ADR-RES ovarian, 29.2%; in the assay with T-47D breast, 95.1%; with BT-549 breast, 22%; in the assay with MDA-MB-435 melanoma, -75.1% (active); in the assay with SW-620 colon, 27.6%. Also, the growth with MCF7 breast is 9.95% (active); in the assay with HCT-116 colon it was 7.94% (active); in the assay with HCC-2998 colon, 10.9%; in the assay with KM12 colon, 28.6%.
